Rows were chosen to be rich in hits. Some 4.6% of all compounds tested hit in one or more screens of this group.
TRHR agonist: agonists of human TRH receptor. 360,000 tested, 0.18% active. activation, % at 2 µM. AID 493084. TRHR cells, calcium flux fluo-8, FDSS agonist mode
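In this calcium-flux screen, cells bearing human TRHR are dye-loaded with fluo-8, baselined for 10 cycles, then exposed to library compounds; positive kinetic calcium responses during the agonist phase mark hits, with TRH as control.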
Epigenetic reg: regulators of epigenetic silencing causing reporter derepression in mouse cells | AID 1865 | 280,000 tested, 0.2% active | Potency, µM (titrated, usually from 53.9 µM), actives largely listed as activators | murine LDR cells, GFP reporter derepression, 30 h; active means well fitted activation curve with a large enough effect; inconclusive means small, poorly fitted or top-dose-only effect; further: nearly all actives have a fitted effect of over 60% in size
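Readout is the number of GFP-expressing murine LDR cells, counted by cytometry following washing. Cells were treated with compound for 30 h at 37 C; the stably integrated CMV-GFP locus is normally silent.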
D1 ag: human D1 receptor agonism | P21728 | HEK293 T-REx D1 cells, calcium flux, agonist mode | activation, % at 2 µM | 360,000 tested, 1% active | AID 504660
Target sequence (P21728 whole entry, looked up): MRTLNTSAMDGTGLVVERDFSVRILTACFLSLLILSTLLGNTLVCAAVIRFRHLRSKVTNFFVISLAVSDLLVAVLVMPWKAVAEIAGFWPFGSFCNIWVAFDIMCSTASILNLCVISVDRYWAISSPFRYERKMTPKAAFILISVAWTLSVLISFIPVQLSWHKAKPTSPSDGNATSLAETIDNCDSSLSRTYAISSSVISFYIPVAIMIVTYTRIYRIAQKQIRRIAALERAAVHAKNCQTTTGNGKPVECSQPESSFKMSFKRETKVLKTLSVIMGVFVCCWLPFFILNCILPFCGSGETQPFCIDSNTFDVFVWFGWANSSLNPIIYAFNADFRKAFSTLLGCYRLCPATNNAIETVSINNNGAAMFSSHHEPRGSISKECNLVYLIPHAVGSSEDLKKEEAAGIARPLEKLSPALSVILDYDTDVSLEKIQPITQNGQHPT
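Inducible HEK293 T-REx D1 cells, force-coupled to calcium signalling, were plated at 4000 cells/well with tetracycline and held overnight at 30 C. After no-wash calcium dye loading, compound-evoked calcium rise over 180 s flagged agonists.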
D1 potentiator: enhances dopamine response at the human D1 receptor; potentiation, % at 10 µM; P21728; 360,000 tested, 0.036% active; HEK293 TREx D1 cells, calcium flux, dopamine EC20 potentiation; AID 504651; in the data active means potentiation above about 30%
D1 antag: blocks dopamine activation of the human D1 receptor | P21728 | HEK293 TREx D1 cells, calcium flux, dopamine EC80; hits give low values | activity change, negative = inhibition, % at 10 µM | 360,000 tested, 3.2% active | AID 504652; in the data active means activity change below about -30%
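Tetracycline-induced HEK293 T-REx cells with force-coupled D1 receptor were loaded with a no-wash calcium dye. Compound was added after a 10 s baseline and read kinetically for 180 s; EC80 dopamine was then added and calcium flux followed another 180 s.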
TRHR PAM: allosteric enhancers of human TRH receptor. TRHR cells, fluo-8 calcium fluorescence, EC20 TRH enhancement. enhancement, % at 2 µM. 360,000 tested, 0.66% active. AID 493056; in the data active means enhancement above about 30%
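TRHR-expressing cells loaded with fluo-8 calcium dye were read kinetically (ex 480/em 530) during compound addition, then stimulated with an EC20 of TRH (10 nM final). Enhancement of the Gq-mediated intracellular calcium response was scored.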
Each line names hits and unclear results; the compound was inactive in the other large screens; ! = not confirmed by another sample. Unless noted, no stated cut-off is given here; in the data, active means activation above about 30%; inactive means the rest.

COc1ccc(C)cc1NC(=O)C(=O)NCC(c1cccnc1)N1CCN(c2ccccc2F)CC1 (centres undefined)	D1 antag -34
CC(C)OC(=O)CN1C(=O)S/C(=C/c2ccc(N3CCCCC3)o2)C1=O	Epigenetic reg 11µM, D1 ag 61
CCOC(=O)NC(=O)c1cn(Nc2ncc(Cl)cc2C(F)(F)F)c(=O)[nH]c1=O	D1 antag -43.6
Oc1ccccc1CNc1cccc2cccnc12	none
CCc1c(C)sc2c1CCN(C(=O)Nc1cc(OC)c(OC)c(OC)c1)C2c1ccccc1 (centres undefined)	D1 antag -40.3
O=[N+]([O-])c1ccc(-c2ccc(S(=O)(=O)N3CCOCC3)cc2)cc1	none (no result: Epigenetic reg)
CC(=O)c1ccc(NC(=O)Nc2ccc([N+](=O)[O-])cc2)cc1	D1 antag -36
O=C(CCN1CCN(Cc2ccccc2)CC1)NNC(=O)Nc1cccc(Cl)c1	none (no result: Epigenetic reg)
CCC(O)CNc1nc(-n2nc(C)cc2C)nc2sc3c(c12)CCCC3 (centres undefined)	none
CCN(CC)CCNC(=O)c1ccc(NC(=O)c2cn(-c3ccc(F)cc3)nc2-c2cccc(OC)c2)cc1	none (no result: Epigenetic reg)
CO[C@@H]1COC(=O)C/C=C\[C@H](C)[C@H](OC)COC(=O)[C@H](C)NC(=O)C/C=C\[C@H]1C	none (no result: TRHR agonist, D1 ag, D1 potentiator, D1 antag, TRHR PAM)
Cc1cc2c(s1)c1cnn(Cc3cccc(Cn4ncc5c6sc(C)cc6n(C)c5c4=O)c3F)c(=O)c1n2C	none (no result: Epigenetic reg)
Cc1cc(Nc2cccc(F)c2)nc(-c2ccccc2O)n1	none
O=C1c2ccccc2C(=O)N1CSc1nnnn1-c1ccccc1	none
Cc1ccnc2nc(C(=O)NC3CCCc4ccccc43)nn12 (centres undefined)	D1 antag -51.8
N#Cc1ccccc1Cn1c(SCC(=O)NCc2ccccc2)nc2ccccc21	none
COc1ccc(-n2c(Cc3ccccc3)nnc2SCc2nc(-c3cccs3)no2)cc1	none
COc1cc2cc(C(=O)N[C@@H](Cc3ccccc3)C(=O)O)n(C)c2c(OC)c1OC	none (no result: Epigenetic reg)
CNc1nc(Nc2ccc(C(C)=O)cc2)nc(OC(C(F)(F)F)C(F)(F)F)n1	D1 antag -31
O=C(O)[C@H]1CCCC[C@H]1C(=O)NCCNC(=O)[C@@H]1CCCC[C@@H]1C(=O)O	none
Cc1cccc(-c2nsc(SCC(=O)N3CCCC3)n2)c1	D1 antag -37
CN(C(=O)Cn1cnc2onc(-c3ccc(F)cc3)c2c1=O)c1ccccc1Cl	none
Cc1ccc(C)c(OCCC(=O)N2CCN(S(=O)(=O)c3ccc([N+](=O)[O-])cc3)CC2)c1	D1 antag -33 (no result: Epigenetic reg)
Cc1ccccc1CSCC(=O)N/N=C/c1cccs1	D1 antag -41
COc1ccc(C(=O)COC(=O)C2CCN(S(=O)(=O)c3cccc4cccnc34)CC2)cc1	D1 antag -70
CCOc1ccc(CCNC(=O)CS(=O)(=O)Cc2nc(-c3ccc(OC)cc3)oc2C)cc1	TRHR PAM 40!
CC(SCc1ccccc1)C(=O)Nc1ccc(F)cc1 (centres undefined)	none
CN(CC(=O)NC(=O)NCc1ccccc1)Cc1ccc(Cl)c(Cl)c1	none
COC(=O)C1(C(=O)OC)CC2=CCC3C(=O)N(c4ccccc4)C(=O)C3C2Cc2ccccc2[C@@H]1C[N+](=O)[O-] (some centres undefined)	none (no result: TRHR agonist, D1 ag, D1 potentiator, D1 antag, TRHR PAM)
CCN(c1cc(C)cc(C)c1)S(=O)(=O)c1nnc(NC(=O)c2ccccc2C)s1	none
O=C(NCCO)c1cccc(Nc2nc(-c3ccccc3)c3cc(Cl)ccc3n2)c1	TRHR PAM 31
COc1ccc(N2CCN(C(=O)C3CCN(S(=O)(=O)c4cn(C)cn4)CC3)CC2)cc1	none
CCn1c(=O)n(CC(=O)Nc2cc(OC)c(OC)c(OC)c2)c(=O)c2ccccc21	D1 antag -45
CCCN(C(=O)Cn1ncc2c([nH]c3ccccc32)c1=O)c1ccc(F)cc1	none
CCNS(=O)(=O)c1ccc(CCC(=O)N2CCN(c3cccc(Cl)c3)CC2)cc1	none (no result: Epigenetic reg)
O=C(NCc1ccc(N2CCCC2=O)cc1)c1cc(COc2c(F)cccc2F)on1	D1 antag -32 (no result: Epigenetic reg)
COc1ccc(-c2noc(CN(C(=O)c3cccs3)C(C)C)n2)cc1	D1 ag 37
CC(=O)c1ccc(OC2OCCOC2Oc2ccc(C(C)=O)cc2)cc1 (centres undefined)	D1 antag -39.0
COc1ccc(Oc2c(O)c3ccccc3n(C)c2=O)cc1	D1 antag -45

Source: PubChem BioAssay
